Reference: ChEMBL document CHEMBL3988442, “University of Dundee, Small-Polar-MMV Screening Library” (2021)
The whole screen tested about 48,000 compounds, of which about 13,000 (27%) showed an effect of 50% or more. Some of the results follow.

What follows are molecules tested on Wolbachia pipientis (assay: Anti-Wolbachia Cell-Based Screen). Conditions: 5 µM.
Assay type: functional
Design: scale not given: in the data most compounds retested in dose-response had high values

Compound	Percent Effect
Cc1ccc(S(=O)(=O)N2CCc3nc(C4CCNCC4)ncc3C2)cc1.Cl	-12.78%
COc1ccc(OCCC(=O)N2CCCC2Cn2cccn2)cc1 (configuration not stated)	116.7%
Cc1ccc(CN2CCn3c(CNC(=O)c4cccn4C)cnc3C2)s1.O=C(O)C(F)(F)F	57.4%
CNC(=O)c1cccc(C2CNCCN2C(=O)C2CCNCC2)c1 (configuration not stated)	105.9%
CC1CCC2(CC1)Nc1ccccc1CO2 (configuration not stated)	93.91%
Cn1ccnc1COc1ccc(COC(=O)C2CCCO2)cc1 (configuration not stated)	0.9583%
N#Cc1cc(NC(=O)c2ccccn2)ccc1N1CCC(O)CC1	-12.43%
CN(C)Cc1noc2c1CN(Cc1ccsc1)CC2.O=C(O)C(F)(F)F.O=C(O)C(F)(F)F	-7.7%
CC(=O)N1CCCC(C(=O)N2CCN(c3cnn(C)c(=O)c3)CC2)C1 (configuration not stated)	-1.408%
CC(=O)N[C@@H]1CN(C(=O)c2cnccn2)C[C@H]1c1ccc(C)cc1	4.61%
CC(=O)NCCC1CCCCN1S(=O)(=O)c1cccc(Cl)c1 (configuration not stated)	153.7%
O=C(NCCOc1ncc(Cl)cc1Cl)c1cccnc1	0.5232%
CCc1ncc(-c2cn(CCSc3ncn[nH]3)nn2)cn1	-12.01%
Cc1nc(C2CCCN2Cc2cc(Cl)c3c(c2)OCO3)no1 (configuration not stated)	-3.682%
Cn1cc(C2(C)CN(Cc3ccc(Cl)c(F)c3)CCO2)cn1 (configuration not stated)	-1.471%
COc1cc(CNC(=O)Nc2nnc(C(F)(F)F)s2)ccc1O	-18.17%
CCn1cc2c(n1)C(COC)CN(C(=O)COc1ccccc1C)C2 (configuration not stated)	-8.136%
CC(=O)c1c(C)nn(CC(=O)N2Cc3cnc(C(C)(C)C)nc3C2)c1C	-8.133%
CCN(Cc1ccncc1)C1CCCN(Cc2ccc(F)cc2Cl)C1 (configuration not stated)	-7.648%
O=c1n(CCNc2cccc3ccccc23)nc2ccccn12	88.07%
CN1C[C@H](O)[C@]2(CCN(C(=O)NCc3ccccc3)C2)S1(=O)=O	101.7%
COC1CN(C(=O)OCC(C)C)CCC(=O)N(C)c2ccccc21 (configuration not stated)	62.93%
c1cnc(N2C[C@H]3CCC[C@@H](CN4CCCC4)[C@H]3C2)nc1	-23.6%
O=C(O)C(F)(F)F.O=C(c1ccc[nH]1)N1CCO[C@]2(CCC[C@@H]2COc2cccnc2)C1	-3.807%
O=C1NCCN(C(=O)CCN2CCCO2)C1c1cccc(F)c1 (configuration not stated)	-39.77%
CC(C)COC(=O)N1CCN(C(=O)c2ccc3nccn3c2)CC1	-2.651%

Compound	Percent Effect
Cc1cc(CN2CCc3nc(N4CCOCC4)nc(O)c3CC2)c(C)s1	112.9%
O=C(O)C(F)(F)F.O=C(c1ccoc1)N1CCOC2(COCCN(CC3CC3)C2)C1 (configuration not stated)	89.02%
Cc1ccc(CN2CCc3onc(C(=O)Nc4cccnc4)c3C2)o1.O=C(O)C(F)(F)F.O=C(O)C(F)(F)F	119.7%
CCn1nc(C(=O)N2CCCC(n3cncn3)C2)ccc1=O (configuration not stated)	-5.268%
N#Cc1ccc(C(=O)N2CC(c3nc(-c4ncccn4)no3)C2)cc1	10.08%
CCn1ccnc1CN1CCOC(CNc2cccnn2)C1 (configuration not stated)	10.18%
Cc1ncnc2c1CCN(CC1CCOC1)CC2.O=C(O)C(F)(F)F (configuration not stated)	17.43%
CC(C)(C)c1nnc(CN2CCN(C(=O)CC3CCCCC3)CC2)o1	-4.944%
Cc1ccc(C(=O)N2C[C@@H]3CC[C@H](C2)N(CC2CCC2)C3)s1	-1.222%
CN1CCO[C@@H]2CN(C(=O)c3ccc4[nH]ccc4c3)CC[C@@H]2C1.O=C(O)C(F)(F)F	-13.85%
CC(=O)N1CCC(NC2(Cc3cc(C(C)(C)O)on3)COC2)CC1	1.756%
CN(C)c1ncnc2c1CCN(c1cc(C(F)(F)F)ncn1)CC2	-1.194%
Cc1nn(C)c(C)c1C1CCCN1C(=O)CCCc1ccccn1 (configuration not stated)	91.34%
Cc1ccc(NS(=O)(=O)c2ccc(C#N)cc2)c(CN(C)C)c1	3.683%
CCc1nc(CN(C)C2CCN(CCS(C)(=O)=O)C2)no1 (configuration not stated)	2.202%
CC(C)NC(=O)N1Cc2nccn2CC(CN2CCCC2)C1.O=C(O)C(F)(F)F (configuration not stated)	12.37%
O=C1C(N2CCN(c3ccc(O)cc3)CC2)CCN1C1CCOCC1 (configuration not stated)	-11.86%
O=C(NCc1ccccc1CN1CCCC1=O)Nc1nccs1	-2.659%
CC(C)=CCN1CCOC(Cn2cccn2)C1 (configuration not stated)	136%
O=C(Cn1cnc(NC(=O)CC2CCCC2)n1)NCc1ccccc1	-4.841%
CCOC(=O)c1ccc(N2CCN(Cc3c(C)nn(C)c3Cl)CC2)nc1	-11.85%
CC(=O)N1CCC(NC(=O)c2cc(S(N)(=O)=O)ccc2C)CC1	120.7%
Nc1cc2c(nn1)CCN(C(=O)c1csc(-c3cccs3)n1)C2	-8.113%
COCCC(=O)N1CCC(c2nc(O)cc(-c3ccncc3)n2)C1 (configuration not stated)	95%
COCc1nc(CNC(=O)C(C)n2ccnc2C(C)C)no1 (configuration not stated)	-16.22%
COCCC(C)NC(=O)N1CCSC(C)(C)C1 (configuration not stated)	-17.32%

Compound	Percent Effect
Cc1ccc(C(=O)Nc2cc(C(C)C)n[nH]2)cn1	-1.048%
CC(C)Nc1cc(N2CCC(n3cc(C4CCCC4)nn3)CC2)ncn1	92.63%
CCCN1CCC(NC(=O)c2ccc(F)cc2I)CC1	3.516%
O=C(O)c1cc(S(=O)(=O)Nc2ccc(F)cc2F)cc2c1OCCO2	104.7%
CCS(=O)(=O)c1nccn1-c1cccc(F)c1	-14.2%
Cc1nc(C2CCCN2CCCNS(C)(=O)=O)no1 (configuration not stated)	5.107%
CCN(CC)CCC(=O)NCc1cc2n(n1)CCN(C(=O)N(C)C)C2	-4.405%
COCc1noc(-c2nn(-c3ccc(F)cc3)c3c2CCC3)n1	-5.396%
Cc1ccccc1CN1C[C@@H](CN(C)CCO)[C@@H](CO)C1	4.643%
COC(=O)C(NC(=O)c1ccc(NC2CC2)nc1)c1ccccc1 (configuration not stated)	-0.3075%
NS(=O)(=O)CCNC(=O)C1(c2ccc(Br)cc2)CC1	-1.628%
CC[C@H](C)Nc1nccc(-c2cnc3sc(C)cn3c2=O)n1	91.04%
CC(NCCCC#N)c1ccc(-c2cccnc2)cc1 (configuration not stated)	-3.574%
O=c1[nH]c2c(-c3ccccn3)nsc2c(=O)n1C1CCCCC1	110.2%
Cn1cc(C(=O)OCC(N)=O)c(-c2ccc(F)cc2F)n1	-2.814%
CSCCNC(=O)c1coc(COc2ccc3sc(C)nc3c2)n1	-17.64%
CCC(=O)Nc1cccc(OCC(=O)N(C)Cc2nccn2CC)c1	-14.09%
Cc1nn(Cc2ccc(C(=O)NCCCN3CCCC3=O)o2)c(C)c1Br	118.7%
CCCn1ccc2cc(NC(=O)NCCn3cnnc3CC)ccc21	-13.76%
O=C(NCC(=O)N1CCCCC1)c1ccc(Cl)cc1I	-12.84%
CC(C)Cc1cc(NC(=O)c2ccc(=O)[nH]n2)n(C)n1	9.079%
O=C(O)c1cc(-c2ccncc2)cc(S(=O)(=O)NCc2ccccn2)c1	-3.238%
CC(NC(=O)NCCc1cnn(C)c1)c1ccc(Cl)s1 (configuration not stated)	7.772%
O=C(NCCc1nnc2n1CCCCC2)N1CCC2(CCOC2)C1 (configuration not stated)	10.36%
O=C(NCC1CCOC1)c1csc(Cc2ccccc2)n1 (configuration not stated)	5.242%
COc1cccc(OCc2nnc3n2N=C(C(C)(C)C)CS3)c1	-3.476%

Compound	Percent Effect
Cc1nc2c(c(NC(C)C)n1)CCN(C(=O)CCO)CC2	103%
Fc1ccc(-c2cnc(CN3CCCC3Cn3cccn3)o2)cc1 (configuration not stated)	-6.963%
Cc1nccn1-c1ccc(N2CCC(NC(C)C(C)C)CC2)cc1 (configuration not stated)	16.28%
O=C(CN1CCC(Nc2ncccn2)CC1)Nc1ccccc1	-0.5486%
Cc1ncc(CN2CCCC(c3cc(C(N)=O)[nH]n3)C2)s1 (configuration not stated)	121.8%
Cc1cnn(C2CCCN(C(=O)c3cc(C4CC4)on3)C2)c1 (configuration not stated)	8.361%
O=S(=O)(c1ccccc1Cl)N1CCCC(c2ncc[nH]2)C1 (configuration not stated)	-0.103%
CCOCC(=O)N1CCC[C@]2(C[C@@H](OCc3ccncc3)CO2)C1	2.897%
CN(C)S(=O)(=O)N1CCCC(c2cccc(Cc3ccc(F)cc3)n2)C1 (configuration not stated)	101%
Cc1ccc(N2CCCc3sc(C(=O)NCCC#N)nc32)nn1.O=C(O)C(F)(F)F	-4.317%
Cc1ccc(C(=O)N2C[C@@H]3CN(c4ncccn4)C[C@@H]3C2)cc1	3.247%
COc1ccc(NC(=O)C2OC(c3cccs3)=NN2C(C)=O)cc1 (configuration not stated)	116.4%
CC(=O)NCC(=O)NC1CCc2c(ccc(=O)n2CC2CC2)C1 (configuration not stated)	-21.87%
Cc1cnn(CC2CCCN2Cc2coc(-c3ccccc3)n2)c1 (configuration not stated)	17.84%
CN(c1ccc(F)cc1)S(=O)(=O)c1cc2c(c(C(=O)O)c1)OCCO2	-14.55%
O=C(CC1CSc2nccc(=O)n21)NCc1ccco1 (configuration not stated)	9.661%
COCCn1c2c(ccc1=O)CCN(C(=O)C1CC=CC1)CC2	102.1%
CC(=O)Nc1ncc(S(=O)(=O)N2CCC(C)CC2)s1	-4.256%
CCOc1ccc(CNC(C)c2ccc3[nH]c(=O)[nH]c3c2)cc1 (configuration not stated)	115.8%
c1cc2nccc(CC3CCCN(Cc4ncc[nH]4)CC3)c2cn1 (configuration not stated)	3.513%
COc1ccc(CN2CCC3(CC2)CC(CC(=O)NC(C)C)CO3)cc1.O=C(O)C(F)(F)F (configuration not stated)	102.4%
CC1COCCN1C(=O)c1ccc(=O)n(CCOc2ccccc2)n1 (configuration not stated)	-6.742%
Cc1nnc2ccc(N3CCN(Cc4nccn4C)CC3)nn12	-5.258%
CC(C)CS(=O)(=O)CC(=O)NC(C)(C)c1cccc(F)c1	8.066%
